NS3h inh CB: HCV NS3 helicase inhibitors, primary screen, biochemical, fluorescence polarization, ChemBridge library | NS3h Cy5-dT15 DNA binding | AID 687043, 2013 | Hepatitis C virus NS3 helicase | hit rate 1.6% among 16,000 | inhibition, % at 100 µM;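 active means inhibition above the average over every tested compound plus 3 SD, cut at about 40% in these data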
Cy5 interf NS3h: Cy5 fluorescence quenchers or enhancers, artefact control for HCV NS3 helicase inhibitor project, biochemical, ChemBridge library, Cy5 readout. Cy5-dT15 DNA with NS3h, fluorescence interference; actives lie on both sides; signal over control mean, under 1 quenches. fluorescence interference ratio at 100 µM. hit rate 6% among 16,000;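 active means compound fluorescence over control fluorescence at most 0.8, a quencher, or at least a set upper limit, an enhancer; inactive means ratio between 0.8 and the set upper limit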
NS3h confirm: HCV NS3 helicase inhibitors, retest, confirmation, biochemical, fluorescence polarization, ChemBridge library. AID 720485, 2013. inhibition, % at 100 µM. hit rate 20% among 240. shares compounds with NS3h inh CB. NS3h binding to Cy5-dT15 DNA;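 active means percent inhibition of 50% or more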
SSB-DNA FP CB: E. coli SSB-DNA binding inhibitors, counter-screen for HCV NS3 helicase inhibitor project, biochemical, fluorescence polarization, selected ChemBridge compounds; E. coli SSB binding Cy5-dT15; shares compounds with NS3h inh CB; inhibition, % at 100 µM; hit rate 40% among 240;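 active means inhibition of at least 50%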;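 further: displacers lower Cy5 polarization so higher inhibition means more SSB displaced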
Target sequence (P0AGE0 whole entry, looked up): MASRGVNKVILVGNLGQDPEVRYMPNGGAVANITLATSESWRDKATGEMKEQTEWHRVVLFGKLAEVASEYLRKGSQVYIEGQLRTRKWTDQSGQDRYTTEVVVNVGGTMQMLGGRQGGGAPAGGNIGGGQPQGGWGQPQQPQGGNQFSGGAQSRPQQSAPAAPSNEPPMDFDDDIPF
Cy5 SSB fluor CB: Cy5 fluorescence interference with SSB-bound oligo, artefact control for HCV NS3 helicase inhibitor project, biochemical, E. coli SSB, selected ChemBridge compounds; shares compounds with NS3h inh CB; Cy5-dT15/E. coli SSB fluorescence interference; actives lie on both sides; fluorescence interference ratio at 100 µM; hit rate 8% among 240; AID 720487, 2013;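 active means fluorescence interference ratio at or above 1.2, signal boosting, or at or below 0.8, signal quenching; inactive means ratio between 0.8 and 1.2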
Cy5 fluor confirm: Cy5-DNA-NS3h complex fluorescence interference, confirmation, artefact control for HCV NS3 helicase inhibitor project, biochemical, ChemBridge library; shares compounds with NS3h inh CB; Cy5-dT15 DNA/NS3h fluorescence interference counterscreen; fluorescence interference ratio at 100 µM, hits read low; hit rate 44% among 240;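 active means fluorescence interference ratio at or below 0.8 quencher or at or above a set limitenhancer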
Numbers stand for hits; . = inactive; / = no result given. Rows were chosen to be rich in hits. Some 6.8% of all compounds tested hit in one or more screens of this group.

SMILES | NS3h inh CB | Cy5 interf NS3h | NS3h confirm | SSB-DNA FP CB | Cy5 SSB fluor CB | Cy5 fluor confirm
Cc1ccc(NC(=O)Cc2nnc(NC(=O)Nc3ccc(Cl)cc3)s2)cc1 | . | . | / | / | / | /
CC1CCC(C(C)C)C(OC(=O)c2ccco2)C1 (stereo not given) | . | . | / | / | / | /
Cc1ccc(Cc2cnc(NC(=O)/C=C/c3ccc(C)o3)s2)cc1 | . | . | / | / | / | /
CCN(CC)C(=O)CCc1ccccc1 | . | . | / | / | / | /
CCC(=O)c1ccc(N2CCN(C(=O)c3cc(F)c(F)cc3C)CC2)c(F)c1 | . | . | / | / | / | /
CN(C)c1ccc(/C=C2\C(=O)NC(=S)N(c3ccc(Br)cc3)C2=O)cc1 | 64 | 1.3 | . | 96 | 1.2 | .
COc1ccc(-c2cc(=O)n3[nH]c(-c4ccc(C)cc4)c(C)c3n2)cc1 | . | . | / | / | / | /
O=C(Oc1ccc(Cl)cc1)c1ccccc1 | 54 | . | 50 | 60 | . | 1.2
CCN(CC)C(=O)CCN1C(=O)/C(=C2\SC(=S)N(CCC(=O)N(CC)CC)C2=O)SC1=S | . | . | / | / | / | /
COn1c(=O)c(=O)n(OCc2ccccc2)c2ccccc21 | . | . | / | / | / | /
O=c1c2c(nc3cc(-c4cccc(F)c4)[nH]n13)CCCC2 | . | . | / | / | / | /
O=C1NC(=S)N/C1=C/c1ccc(OCc2cccc(C(=O)O)c2)cc1 | 62 | . | . | . | . | 0.77
Cc1ccc(S(=O)(=O)NCCNc2cc(Cl)ccc2[N+](=O)[O-])cc1 | . | . | / | / | / | /
CC(CCC(=O)Nc1nc2ccccc2s1)CC(=O)Nc1nc2ccccc2s1 (stereo not given) | . | . | / | / | / | /
CC(=O)Nc1ccc(-c2nc3ccc(-c4ccc5nc(-c6ccc(NC(C)=O)cc6)oc(=O)c5c4)cc3c(=O)o2)cc1 | 55.6 | . | . | . | . | .
CCN(CC)c1ccc(C(=O)Nc2nccs2)cc1 | . | . | / | / | / | /
O=C1N=c2ccc(Br)cc2=C1c1sc(=S)n(C(Cc2ccccc2)C(=O)O)c1O (stereo not given) | 76.3 | 0.763 | . | 66.0 | 0.748 | .
O=C(/C=C/c1ccc2c(c1)OCO2)n1nnc2ccccc21 | . | . | / | / | / | /
COCCOC(=O)c1c(C)oc2ccc(OCc3cc(C)ccc3C)cc12 | . | . | / | / | / | /
Cc1ccccc1NC(=O)C(=O)NCCc1ccccc1 | . | . | / | / | / | /
Cc1onc(-c2ccccc2Cl)c1C(=O)Nc1ccc(S(=O)(=O)Nc2ncccn2)cc1 | . | . | / | / | / | /
NS(=O)(=O)c1ccc(NC(=S)NC(=O)c2ccccc2)cc1 | 50 | . | . | 83 | . | .
O=C(Nc1ccc(Cl)cc1)c1ccc2c(c1)OCCO2 | . | . | 62 | 76 | . | .
Cc1ccc(/C(N)=N\OC(=O)c2cccc([N+](=O)[O-])c2C)cc1 | . | . | / | / | / | /
O=C(O)CN1C(=O)/C(=C\c2cccc([N+](=O)[O-])c2O)SC1=S | 44 | . | . | . | . | 0.73
SMILES | NS3h inh CB | Cy5 interf NS3h | NS3h confirm | SSB-DNA FP CB | Cy5 SSB fluor CB | Cy5 fluor confirm
O=C1/C(=C\c2ccc(N3N=C(c4ccccc4)CC3c3ccccc3)cc2)SC(=S)N1C1CCS(=O)(=O)C1 (stereo not given) | 53 | 1.2 | . | . | . | .
O=C(O)CN1C(=O)/C(=C/c2ccc(OC(=O)c3ccccc3I)cc2)SC1=S | 62 | . | . | . | . | 0.76
O=S(=O)(N=C(Nc1cccc(O)c1)c1ccccc1)c1ccccc1 | . | . | / | / | / | /
CN(C)S(=O)(=O)c1ccc(C(=O)Nc2cc(Cl)cc(Cl)c2)cc1 | . | . | / | / | / | /
CC(=O)c1ccc(NC(=O)c2ccc3c(c2)OCCO3)cc1 | . | . | / | / | / | /
Cc1nc(NC(=O)c2ccccc2)sc1-c1csc(Nc2cccc(C(=O)O)c2)n1 | . | 0.8 | . | . | . | 0.73
CCOc1cc(/C=C2\C(=O)NN(c3ccc(Cl)c(Cl)c3)C2=O)ccc1OC(C)=O | . | . | . | . | . | .
O=C(Nc1ccc(S(=O)(=O)N2CCCCC2)cc1)c1ccc(F)cc1 | . | . | / | / | / | /

Screens from PubChem BioAssay.
